# Experimental data published in PubChem BioAssay (Tox21).
# Inconclusive results are not listed. Activity calls are given as the source filed them. Calls follow the shape of the dose curve; as a rule, active = well fitted curve in the direction sought with a large enough effect in the signal ratio in the repeat runs (not every such curve was filed as active); inconclusive = weak or mixed curves, or a change in a side signal; inactive = no such curve, though single readings can be large or run the other way; the % refers to the signal ratio.
# Assay: qHTS assay to identify small molecule agonists of the NFkB signaling pathway (AID 1159509)
# Settings: NFkB-bla ME-180 cells, beta-lactamase FRET ratio, 5 h; series mostly up to 61 µM
# From the text: National Center for Advancing Translational Sciences [NCATS]
# NIH Chemical Genomics Center [NCGC]
# U.S. Environmental Protection Agency [EPA]
# National Institutes of Environmental Health Sciences [NIEHS]
# National Toxicology Program [NTP]
# U.S. Food and Drug Administration [FDA]
# Transcription factors and their stimulated target gene expression play pivotal roles across many cellular processes including responses to environmental stimuli. Proper regulation of associated pathways is critical to maintain cell health and function. Constitutive activation of transcription factor pathways has been implicated in tumors as it may block cellular functions such as apoptosis and lead to invasion and metastasis. One important transcription factor that stimulates gene expression in response to cytokines, UV radiation, and other stimuli is nuclear factor-kappa B (NFkB). To measure activation of the NFkB pathway, the CellSensor NFkB-bla ME-180 cell line (Life Technologies, Carlsbad, CA) that stably expresses beta-lactamase reporter gene under the regulation of a NF-kB response element was used. This assay allows measurement of the NFkB pathway activity induced by compounds in a ME-180 cell line. This system quantitates NF-kB activity using a FRET-based assay system where beta-lactamase expression disrupts FRET, allowing for fluorescent measurement of activity. This cell line has been used to screen the Tox21 10K compound library and to identify compounds that induce the NFkB pathway activity.
# Tox21 Assay Protocol Summary:
# NFkB-bla ME-180 cells were dispensed at 2,000 cells/6 uL of assay medium per well into black wall/clear-bottom 1536-well plates using a Multidrop Combi (ThermoFisher Scientific, Waltham, MA) dispenser. After the assay plates were incubated at 37 C and 5% CO2 for an overnight, 23 nL of compounds dissolved in DMSO, positive controls or DMSO only was transferred to the assay plate by a Pintool station (Kalypsys, San Diego, CA). The assay plates were incubated at 37 C and 5% CO2 for 5 hr. One uL of LiveBLAzer B/G FRET substrate (Life Technologies) was added using a Flying Reagent Dispenser (Aurora Discovery, San Diego, CA) and the plates were incubated at room temperature for 1.5 hr. Fluorescence intensity (405 nm excitation, 460 nm and 530 nm emissions) was measured using an Envision plate reader (PerkinElmer, Shelton, CT).
# % is scaled to controls: 0 for no effect and ±100 for the full control effect.
Compound,outcome,activation
CC/C=C\CCOC(C)=O,inactive,
CN(C)CCCN1c2ccccc2CCc2ccc(Cl)cc21,inactive,
N=C(N)c1ccc(OCCCOc2ccc(C(=N)N)cc2)cc1,inactive,
NC(=O)c1ccc([N+](=O)[O-])cc1,inactive,
O=C(O)CCCc1ccccc1,inactive,
Nc1cc(=O)[nH]c(N)n1,inactive,
CN1CC(=O)NC1=N,inactive,
CCCN1CCCC[C@H]1C(=O)Nc1c(C)cccc1C,inactive,
COCCCOCCCOC,inactive,
O=[N+]([O-])c1ccc(F)cc1F,inactive,
CCCCC(CC)COC(=O)c1ccccc1O (stereo not given),inactive,
CC(C)(O)C(=O)c1ccccc1,inactive,
CC(C)CCCC(C)N (stereo not given),inactive,
CC1=CC(C)C(C=O)CC1 (stereo not given),inactive,
CCCN(CCC)CCc1cccc2c1CC(=O)N2,inactive,
CCC=O,inactive,
COc1cc(C(=O)N2CCCCCCC2)cc(OC)c1OC,inactive,
CC(=O)c1ccccc1O,inactive,
Cn1c(N)c(N=O)c(=O)n(C)c1=O,inactive,
CC(C)(C)NCCNC(C)(C)C,inactive,

Compound,outcome,activation
CCCCCCCCCCCCN(CCCCCCCCCCCC)CCCCCCCCCCCC,inactive,
Nc1nc2c(ncn2COC(CO)CO)c(=O)[nH]1,inactive,
CCc1cccc2c(CCO)c[nH]c12,inactive,
COC(=O)c1ccc(C)cc1C1=NC(C)(C(C)C)C(=O)N1 (stereo not given),inactive,
FC1(F)C(F)(F)C(F)(F)C2(F)C(F)(F)C(F)(F)C(F)(F)C(F)(F)C2(F)C1(F)F (stereo not given),inactive,
NCCc1cnc[nH]1,inactive,
Cc1cccc(C)c1NC(=O)C(C)N (stereo not given),inactive,
Cc1sccc1Br,inactive,
CC(C)c1cc2c(cc1S(=O)(=O)O)[C@@]1(C)CCC[C@@](C)(C(=O)O)[C@@H]1CC2,inactive,
CC(C)OC(=O)c1ccccc1,inactive,
C=C1CC[C@H]2C[C@@H]1C2(C)C,inactive,
Oc1ccc(C2CNCCc3c2cc(O)c(O)c3Cl)cc1 (stereo not given),inactive,
CCOC(=O)[C@H](CCc1ccccc1)N[C@@H](C)C(=O)N1[C@H](C(=O)O)C[C@@H]2CCC[C@@H]21,inactive,
N[C@@H](C(=O)N[C@@H]1C(=O)N2C(C(=O)O)=C(Cl)CS[C@H]12)c1ccccc1,,-0.195% [at 6.95 µM] (inactive)
N[C@H]1CN(c2c(F)cc3c(=O)c(C(=O)O)cn(C4C[C@H]4F)c3c2Cl)CC12CC2 (stereo not given in full),inactive,
O=c1n(CCO)c(=O)n(CCO)c(=O)n1CCO,inactive,
NC(CSCC(=O)O)C(=O)O (stereo not given),inactive,
CCC(C)C1CCCCC1=O (stereo not given),inactive,
O=C(O)COc1nn(Cc2ccccc2)c2ccccc12,inactive,
C1CN(CCOCCN2CCOCC2)CCO1,inactive,
